Source: PubChem (The Scripps Research Institute Molecular Screening Center)
Hits are enriched below; roughly 4.8% of the tested compounds scored in any of these assays.
ssDAF-12 act – activators of S. stercoralis DAF-12 nuclear receptor | activation, % at 6.8 µM | 370,000 compounds, 1% hits | AID 652126 | HEK293 ssDAF-12/GRIP1 lit1-tk-luc reporter, luminescence; % of 3 µM dafachronic acid response;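 active = activation above the mean over all tested compounds plus 3 SD, cut at about 0.9% in these data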;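 note: 0% = DMSO-only wells and 100% = 3 µM delta7-dafachronic acid wells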
DAX1 inh-1 – NR0B1 (DAX1) inhibition; inhibition, % at 6.75 µM; 340,000 compounds, 0.99% hits; AID 504766; P51843; HEK293 Gal4-DAX1 luciferase reporter, luminescence;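 active = inhibition above the mean over all tested compounds plus 3 SD, cut at about 4.2% in these data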;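 note: 0% = DAX1-transfected cells with DMSO and 100% = empty-vector control cells with DMSO; inhibition shows as a rise in luminescence from relieved DAX1 repression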
Target sequence (P51843 207-470 limits assumed): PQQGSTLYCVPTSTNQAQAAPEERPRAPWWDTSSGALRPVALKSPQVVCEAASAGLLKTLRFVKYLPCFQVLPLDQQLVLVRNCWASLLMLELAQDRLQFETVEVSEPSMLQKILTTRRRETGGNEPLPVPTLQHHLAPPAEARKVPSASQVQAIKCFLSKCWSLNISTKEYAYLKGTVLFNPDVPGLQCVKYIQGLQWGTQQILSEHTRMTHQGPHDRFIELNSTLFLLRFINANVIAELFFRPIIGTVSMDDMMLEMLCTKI
hgDAF12 agonist – hgDAF-12 agonism, primary luciferase screen; HEK293 GAL4-hgDAF12 UAS-luciferase reporter, agonist luminescence; normalized to butyrate control; activation, % at 6.8 µM; 370,000 compounds, 1.8% hits; AID 687014;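 active = activation above a cutoff set at the mean of all screened compounds plus 3 SD, cut at about 10% in these data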;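 note: 0% = DMSO wells and 100% = sodium butyrate wells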
SMARCA2 act – increases SMARCA2 function in MMTV reporter cells; 370,000 compounds, 1% hits; MG213 cells, MMTV-luciferase reporter, dexamethasone, overnight; AID 652017; activation, % at 9.1 µM; in the data active = activation above about 7.8%;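 note: 0% = vehicle wells and 100% = reference activator wells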
hcDAF-12 act – activators of H. contortus DAF-12 nuclear receptor. HEK293 hcDAF-12 lit1-tk-luc reporter, luminescence; 0% DMSO, 100% Δ7-dafachronic acid. activation, % at 6.8 µM. 370,000 compounds, 1.4% hits. AID 652067;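 active = activation above the mean of all tested compounds plus 3 SD, cut at about 5.5% in these data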;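 note: 100% = response to 3 µM Δ7-dafachronic acid high control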
DAX1 inh-2 – DAX1 (NR0B1) inhibition, primary screen; HEK293T StAR-luciferase reporter, SF-1/DAX-1 repression relief; inhibition, % at 6.8 µM; 370,000 compounds, 1.1% hits; AID 652010;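 active = inhibition above the mean over all tested compounds plus 3 SD, cut at about 3.6% in these data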;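 note: 0% = DAX-1 cells with DMSO and 100% = cells lacking DAX-1 with DMSO; higher inhibition means more luminescence from relief of DAX-1 repression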
LXRb hcDAF ctr – LXR-beta agonism as hcDAF-12 counter-screen. HEK293 Gal4-LXR tk-luc reporter, luminescence, 24 h; normalized: DMSO 0%, positive control 100%. shares compounds with hcDAF-12 act. activation, % at 6.8 µM. 3,400 tested, under 10 active;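 active = mean percent activation of the reporter above a cutoff set as the average over tested compounds plus their standard deviation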
hcDAF12 conf – confirmation of H. contortus DAF-12 agonists; shares compounds with hcDAF-12 act; HEK293 hcDAF-12 lit1-tk-luc reporter, luminescence; % of Δ7-dafachronic acid response; activation, % at 6.8 µM; 3,400 compounds, 61% hits; AID 743032;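 active = mean activation across triplicate tests above the threshold derived from the earlier primary screen, cut at about 5.5% in these data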;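 note: 0% = DMSO only wells and 100% = 3 µM Δ7-dafachronic acid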
* = called active by the depositor; · = no result given.

SMILES	ssDAF-12 act	DAX1 inh-1	hgDAF12 agonist	SMARCA2 act	hcDAF-12 act	DAX1 inh-2	LXRb hcDAF ctr	hcDAF12 conf
COc1ccc(NC(C)C(=O)Nc2cc(C(F)(F)F)ccc2N2CCOCC2)c(OC)c1 (stereo not given)	-2	-2	-1	1	14*	1	0	-1
Cc1ccccc1N1CCN(Cc2c[nH]c3ccccc23)CC1	0	0	1	-3	6.6*	0	0	4
CC(=O)c1cccc(N=C2C(=O)Nc3ccccc32)c1	0	0	2	3	6.6*	1	0	2
CCCCCCCCNS(=O)(=O)CC1NCc2cc(F)ccc21 (stereo not given)	-1	·	3	-4	1	1	·	·
O=C(Nc1ccc2c(c1)CCC2)c1cccc(OC(F)F)c1	1.3*	·	11*	6	7.4*	3	1	4
CCCOc1ccc(C2Nc3cccc4cccc(c34)N2)cc1	0	0	2	-1	6.7*	0	0	4
Cn1c(NC(=O)C[n+]2cc(-c3ccccc3)n3c2CCC3)cc(=O)n(C)c1=O	-1	-1	2	-2	7.1*	0	0	0
O=C(O)CCC(=O)Nc1ccc(/C=C/C(=O)C2CC2)cc1	-1	0	-1	-2	-2	0	·	·
O=C(O)Cn1cc(/C=N/Nc2ccc([N+](=O)[O-])cn2)c2ccccc21	1.4*	5.4*	7	7	7.9*	0	0	4
Cc1c(NC(=O)CSc2ncnc3c2cnn3-c2ccccc2)c(=O)n(-c2ccccc2)n1C	-1	-1	0	-3	-2	-4	·	·
COc1ccc(C(=O)c2[nH]c(N)c(C(=O)NCCc3c[nH]c4ccccc34)c2-c2ccc(Cl)c(F)c2)cc1	-1	·	-1	-3	2	0	·	·
Cc1ccc(OCc2cc(C(=O)N(C)CCc3ccccn3)no2)cc1C	0	0	9	0	7.3*	2	0	3
CCCn1c(C)cc(C(=O)CN2C(=O)c3ccccc3C2=O)c1C	0.9*	1	11*	7	9.7*	3	1	12*
O=C(O)c1ccccc1C(=O)c1ccc2c(c1)CCC2	-1	-1	0	-3	6.9*	0	0	1
O=C(CN(Cc1ccccc1)S(=O)(=O)c1ccc(F)cc1)NCc1ccccn1	-1	-2	1	-1	-2	0	·	·
CC1CC(C)(C)C2=NCCN21 (stereo not given)	-1	0	-1	4	1	-1	·	·
CCOC(=O)N1CCN(C(=O)c2cc3c(=O)n4cccc(C)c4nc3s2)CC1	0	2	2	0	7.4*	0	0	3
Cc1ccc(/C=C(\C#N)C(=O)NC(C)C)o1	-1	1	0	-1	-2	0	·	·
COC(=O)[C@]12C[C@H](CC(=O)NCc3cccs3)C(=O)N(Cc3ccc(Cl)cc3Cl)C1=C[C@H](COCc1ccccc1)O[C@@H]2C	-1	·	-2	-5	1	-1	·	·
CC(C)(C)NC(=O)C(=O)N/N=C/c1ccc(Br)cc1	-1	1	4	3	0	0	·	·
COc1ccccc1C(=O)Nc1nnc(-c2ccccc2)s1	1.2*	1	9	4	6.8*	0	0	8.5*
COc1ccc(CC(=O)N/N=C(\C)CC(=O)NCc2ccco2)cc1OC	-2	1	1	-2	-1	0	·	·
Cc1ccc(S(=O)(=O)N(C)c2ccc(C(=O)Nc3ccccn3)cc2)cc1	-2	-2	1	2	1	1	·	·
Cc1ccc(C(=O)/C=C/Nc2ccccc2C(N)=O)o1	0	1	12*	3	9.3*	3	1	5
O=C1NC[C@@H](CCCCN2C[C@H](Cc3ccccc3)N(Cc3ccccc3)C(=O)C2=O)N(Cc2ccccc2)C1=O	-1	·	2	0	2	0	·	·
SMILES	ssDAF-12 act	DAX1 inh-1	hgDAF12 agonist	SMARCA2 act	hcDAF-12 act	DAX1 inh-2	LXRb hcDAF ctr	hcDAF12 conf
N#C/C(=C\c1ccc(-c2ccc(C(=O)O)cc2)o1)C(=O)Nc1ccc(F)cc1	0	-1	9	3	6.9*	1	0	5
CC(=O)Nc1ccc(N/C=C(\C=O)c2nc3ccccc3o2)cc1	1.0*	0	1	-1	6.7*	0	0	6.7*
S=C(NCCc1ccccc1)N1CCN(C(=S)NCCc2ccccc2)CC1	-1	-1	0	1	-1	1	·	·
CC1=CC(c2ccccc2)n2nc(N3C(=O)c4ccccc4C3=O)nc2N1 (stereo not given)	-1	4	3	-1	0	0	·	·
O=C(OCC(=O)N1CCN(c2ccccc2)CC1)c1cccc([N+](=O)[O-])c1	-1	-1	0	-2	-1	0	·	·
C[C@H](CO)N1C[C@H](C)[C@H](CN(C)C(=O)Nc2ccc(N3CCN(C)CC3)cc2)OCc2cnnn2CCCC1=O	-1	1	0	0	3	1	·	·
Cc1ccc(/C=N/Nc2nnc(Cl)c3ccccc23)cc1	3.7*	1	8	5	11*	2	2	18*
c1ccc(Nc2nc(-c3ccccn3)cs2)cc1	1.3*	1	13*	4	13*	2	2	11*
O=C(N/N=C/c1ccccc1O)c1ccc2c(c1)OCO2	0	3	10	-2	1	-1	·	·
CC(=O)N(NC(=O)c1ccc(C)cc1)C1CC(=O)N(c2ccccc2Cl)C1=O (stereo not given)	-2	0	-2	-2	8.6*	-1	0	2
O=C(NC(=S)Nc1nc2c(s1)CSc1ccccc1-2)c1ccccc1	0	1	5	-2	7.1*	0	0	7.6*
COc1ccc(OC)c(Nc2ccc(C(=O)O)cc2[N+](=O)[O-])c1	0	0	2	0	8.4*	-1	0	2
CCC(=O)N1CCc2cc(S(=O)(=O)N3CCN(c4cc(C)ccc4C)CC3)ccc21	·	0	·	·	·	·	·	·
O=C(N/N=C/c1ccc(Br)s1)c1cccs1	0	·	9	-2	3	0	·	·
O=C(CNc1ccc2ccccc2c1)N/N=C/c1cc2ccccc2nc1Cl	0	-1	4	1	13*	1	0	4
CCC(CC)COC(=O)C1=C(C)NC(=O)NC1c1ccc2c(c1)OCO2 (stereo not given)	-2	-2	-3	-1	-3	-1	·	·
